Measured values from paper PMC11006913.

The sequences below were run against HOXD13 (Homo sapiens, UniProt P35453 263-343, T313A) (assay: PBM; 200 nM protein, PBS). Conditions: dsDNA, one strand shown.
HOXD13, sequence (P35453 263-343 T313A): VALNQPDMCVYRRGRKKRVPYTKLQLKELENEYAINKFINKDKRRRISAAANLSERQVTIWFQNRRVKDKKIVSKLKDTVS

Sequence	binding signal
GGCCCGAA	9.59 upbm affinity estimate (log intensity, higher = more binding, comparable within an allelic series)
CCCTGGAG	9.78 upbm affinity estimate (log intensity, higher = more binding, comparable within an allelic series)
AAGGGGGG	9.26 upbm affinity estimate (log intensity, higher = more binding, comparable within an allelic series)
TCTCGTAA	11.6 upbm affinity estimate (log intensity, higher = more binding, comparable within an allelic series)
CCGTAAAA	11.6 upbm affinity estimate (log intensity, higher = more binding, comparable within an allelic series)
CTTGTAAA	11.9 upbm affinity estimate (log intensity, higher = more binding, comparable within an allelic series)
CATATAAA	11.9 upbm affinity estimate (log intensity, higher = more binding, comparable within an allelic series)
GGCCCACC	9.5 upbm affinity estimate (log intensity, higher = more binding, comparable within an allelic series)
CGCCGCCC	9.6 upbm affinity estimate (log intensity, higher = more binding, comparable within an allelic series)
CCTGAAGG	9.6 upbm affinity estimate (log intensity, higher = more binding, comparable within an allelic series)
CTATAAAG	11.6 upbm affinity estimate (log intensity, higher = more binding, comparable within an allelic series)
CGCCCCCA	9.5 upbm affinity estimate (log intensity, higher = more binding, comparable within an allelic series)
GGCCGGCA	9.65 upbm affinity estimate (log intensity, higher = more binding, comparable within an allelic series)
CGCCCGCG	9.59 upbm affinity estimate (log intensity, higher = more binding, comparable within an allelic series)
CCGCCCTC	9.66 upbm affinity estimate (log intensity, higher = more binding, comparable within an allelic series)
TCGGCCCA	9.55 upbm affinity estimate (log intensity, higher = more binding, comparable within an allelic series)
CTTGTTAA	11.7 upbm affinity estimate (log intensity, higher = more binding, comparable within an allelic series)
ATTACGAG	11.4 upbm affinity estimate (log intensity, higher = more binding, comparable within an allelic series)

Sequence	binding signal
CGTGCCCC	9.71 upbm affinity estimate (log intensity, higher = more binding, comparable within an allelic series)
CATGTATA	11 upbm affinity estimate (log intensity, higher = more binding, comparable within an allelic series)
CGCACAGC	9.53 upbm affinity estimate (log intensity, higher = more binding, comparable within an allelic series)
TCCATAAA	11.7 upbm affinity estimate (log intensity, higher = more binding, comparable within an allelic series)
CCCTGACC	9.64 upbm affinity estimate (log intensity, higher = more binding, comparable within an allelic series)
CATCGGGG	9.72 upbm affinity estimate (log intensity, higher = more binding, comparable within an allelic series)
AGCCGGCC	9.49 upbm affinity estimate (log intensity, higher = more binding, comparable within an allelic series)
AATAAACC	11.6 upbm affinity estimate (log intensity, higher = more binding, comparable within an allelic series)
ATTTACAA	11.6 upbm affinity estimate (log intensity, higher = more binding, comparable within an allelic series)
CCTCATAA	11.6 upbm affinity estimate (log intensity, higher = more binding, comparable within an allelic series)
AGTTTATA	11.6 upbm affinity estimate (log intensity, higher = more binding, comparable within an allelic series)
CATCGGGC	9.62 upbm affinity estimate (log intensity, higher = more binding, comparable within an allelic series)
CGCGATGC	9.65 upbm affinity estimate (log intensity, higher = more binding, comparable within an allelic series)
GGGTTGAA	9.62 upbm affinity estimate (log intensity, higher = more binding, comparable within an allelic series)
CTACGTAG	9.71 upbm affinity estimate (log intensity, higher = more binding, comparable within an allelic series)
CCGCGCTC	9.47 upbm affinity estimate (log intensity, higher = more binding, comparable within an allelic series)
GTTTATGA	11.8 upbm affinity estimate (log intensity, higher = more binding, comparable within an allelic series)
GAGGGGCC	9.41 upbm affinity estimate (log intensity, higher = more binding, comparable within an allelic series)
